Data on 38 compounds can be found in PubChem BioAssay (Tox21).

Inconclusive results are not listed. Values without a mark were called inactive. Activity calls are given as the source filed them. Calls come from the whole dose curve; as a rule, active = well fitted inhibition curve with a large enough effect in the repeat runs; inconclusive = weak or mixed curves; inactive = no such curve, though single readings can be large or run the other way.
% is set by controls: 0 for no effect and ±100 for the full control effect; potency is the fitted concentration of half-maximal effect.

Sequence of Cytochrome P450 2D6 (Homo sapiens) (P10635 whole entry, looked up): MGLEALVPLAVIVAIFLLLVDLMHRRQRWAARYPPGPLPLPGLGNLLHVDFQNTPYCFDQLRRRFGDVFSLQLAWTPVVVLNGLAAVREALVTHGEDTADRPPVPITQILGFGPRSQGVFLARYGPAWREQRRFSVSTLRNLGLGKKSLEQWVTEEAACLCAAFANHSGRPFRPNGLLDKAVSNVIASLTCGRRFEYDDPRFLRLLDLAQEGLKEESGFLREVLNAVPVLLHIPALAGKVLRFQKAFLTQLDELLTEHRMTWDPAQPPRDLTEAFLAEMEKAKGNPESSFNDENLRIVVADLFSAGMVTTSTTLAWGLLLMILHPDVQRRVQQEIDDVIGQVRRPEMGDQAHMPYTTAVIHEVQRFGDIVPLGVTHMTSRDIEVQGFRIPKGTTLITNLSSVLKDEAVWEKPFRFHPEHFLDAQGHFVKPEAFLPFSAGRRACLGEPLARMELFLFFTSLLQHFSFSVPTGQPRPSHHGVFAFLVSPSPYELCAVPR

The assay has as its target Cytochrome P450 2D6 (Homo sapiens) (UniProt P10635). Kind of assay: Cytochrome P450 Family 2 Subfamily D Member 6 (CYP2D6) small molecule antagonists: luciferase reporter qHTS assay (AID 1671196). Note: nearly all actives have a fitted effect of over 50% in size. As to conditions: P450-Glo CYP2D6 enzyme assay, luciferin luminescence, 1 h; series mostly up to 115 µM; activity change, negative = inhibition: at the top concentration. Put shortly: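 Test chemicals meet CYP2D6 plus proluciferin substrate (10 min, RT); NADPH regenerating solution then drives turnover for 1 h. Detection reagent halts the reaction; luminescence measured after 20 min.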
A general note: In a reporter assay the amount or activity of a reporter protein is the signal.
For `CCCOCCC`, the “activity change, negative = inhibition” value is -3.16%.
For `CCCCOc1cc(C(=O)NCCN(CC)CC)c2ccccc2n1`, the Potency is 13.8 µM (active).
For `CC(C)C(=O)OCC(C)(C)C(O)C(C)C` (stereo not drawn), the “activity change, negative = inhibition” value is -1.6%.
With `CN1CCN(C2=Nc3ccccc3Oc3ccc(Cl)cc32)CC1`, the Potency is 4.9 µM (active).
For `CCN(CC)CCNC(=O)COc1ccc(Cl)cc1`, the Potency was 12.3 µM (active).
`Cc1ccc([N+](=O)[O-])cc1Cl`: the “activity change, negative = inhibition” value is -0.431%.
The same measure, in the same setting: to `CCOc1ccc(NC(N)=O)cc1` belongs -8.56%; to `COC(=O)/C=C(/C)N`, -22.5% [at 53 µM].
Still for that read-out and setting: for `NNS(=O)(=O)c1ccc(Oc2ccc(S(=O)(=O)NN)cc2)cc1` the value was -24.6%.
Consider `CC(=O)O[C@H]1CC[C@@]2(C)C(=CC[C@@H]3[C@@H]2CC[C@]2(C)C(C(C)=O)=CC[C@@H]32)C1`, for which the “activity change, negative = inhibition” value is -3.29% [at 53 µM].
For `O=c1[nH]c(=O)n([C@H]2C[C@H](O)[C@@H](CO)O2)cc1C(F)(F)F`, the “activity change, negative = inhibition” value was -7.16% [at 53 µM].
Regarding `CC(=O)OC1C2(C)CCC(C2)C1(C)C` (stereo not drawn), the “activity change, negative = inhibition” value is 0.785%.
Consider `CCc1nnc(NS(=O)(=O)c2ccc(N)cc2)s1`, for which the “activity change, negative = inhibition” value is 2.54% [at 53 µM].
Consider `COC(C)CCO` (stereo not drawn), for which the “activity change, negative = inhibition” value is -22.4%.
On to `O=C(O[C@@H](C(=O)O)[C@@H](OC(=O)c1ccccc1)C(=O)O)c1ccccc1`, for which the Potency was 40.6 µM (active).
Same read-out and setting: for `CCN1CC(CCN2CCOCC2)C(c2ccccc2)(c2ccccc2)C1=O` (stereo not drawn) the value was 1.23 µM (active).
For the compound `NC(=O)Cc1cccc(C(=O)c2ccccc2)c1N`, the “activity change, negative = inhibition” value is -4.75% [at 53 µM].
In the case of `CN1CCN(N)CC1`, the “activity change, negative = inhibition” value is -3.31% [at 53 µM].
Take `O=C1CCCCCCCCCCC(=O)OCCO1`: the “activity change, negative = inhibition” value is -25.4%.
As to `CCCCC1CCC(=O)O1` (stereo not drawn), the “activity change, negative = inhibition” value is -0.333%.
Regarding `CCOC(=O)NCCC[Si](OCC)(OCC)OCC`, the “activity change, negative = inhibition” value was 1.45%.
`CCCNC(C)C(=O)Nc1c(C)csc1C(=O)OC` (stereo not drawn): the “activity change, negative = inhibition” value was -20.4% [at 53 µM].
Consider `Nc1cccc(S(=O)(=O)O)c1`, for which the Potency was 71.2 µM (active).
Consider `O=c1oc2c(O)c(O)cc3c(=O)oc4c(O)c(O)cc1c4c23`, for which the activity change, negative = inhibition was -16.4% [at 23.6 µM].
Same read-out and setting: for `CC/C=C\CCOC(=O)C(C)C` the value was -20.9%.
In the case of `CCN(CC)CCOc1ccc(Cc2ccccc2)cc1`, the Potency was 9.77 µM (active).
For `CCCCCCCCc1ccc(S(=O)(=O)O)cc1`, the “activity change, negative = inhibition” value is 0.5%.
With `CC(C)C(=O)OC/C=C/c1ccccc1`, the “activity change, negative = inhibition” value was -21.9%.
Take `CC(=O)Nc1ccc(C)c(Cl)c1`: the “activity change, negative = inhibition” value was -9.47%.
Consider `CCCCCCCCCC/C=C/C#N`, for which the “activity change, negative = inhibition” value is -7.5%.
For `Oc1ccccc1F`, the “activity change, negative = inhibition” value was -5.08%.
For `Cc1c(C(=O)NCCO)[n+](=O)c2ccccc2n1[O-]`, the “activity change, negative = inhibition” value was -6.3% [at 53 µM].
In the case of `Cc1onc(-c2ccccc2)c1C(=O)Cl`, the “activity change, negative = inhibition” value was -8.28% [at 53 µM].
Same read-out and setting: to `CN1C(=O)CC(c2ccccc2)C1=O` (stereo not drawn) belongs 0.3% [at 53 µM]; to `OC[C@H]1O[C@@H](O[C@H]2[C@H](O)[C@@H](O)[C@H](O)O[C@@H]2CO)[C@H](O)[C@@H](O)[C@H]1O`, -5.62%.
Regarding `Cc1ccc(C=O)s1`, the “activity change, negative = inhibition” value is -6.43%.
As to `CC(C)O`, the “activity change, negative = inhibition” value is 3.14%.
The same measure, in the same setting: for `CCC/C=C/CO` the value was -0.412%.
